According to PubChem BioAssay (NCATS):
Several values for one entry are separate records, joined by “and”; a condition that tells them apart may be missing. Identical values can stand only once. Records with an inconclusive call do not appear. More than one record can exist for a structure, and the calls need not agree. Activity calls are given as the source filed them. Calls come from the whole dose curve; as a rule, active = well fitted curve in the direction sought with a large enough effect; inconclusive = small, poorly fitted or top-dose-only effect, or another doubt; inactive = no such curve, though single readings can be large or run the other way.

Target: T1, Hexokinase-4 (Homo sapiens) + Glucokinase regulatory protein (Homo sapiens) (UniProt P35557+Q14397)
Test: qHTS assay for inhibitors of recombinant human GCK-GKRP interaction: Diaphorase-coupled assay (AID 743205)
Conditions: G6PDH/diaphorase resorufin fluorescence; series mostly up to 57.5 µM; activity change, positive = activation: at the top concentration
Method in brief: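 Compounds pre-incubated 20 min with substrate, then 10 nM GST-GCK with 10 nM FLAG-GKRP added. GCK activity coupled via G6PDH and diaphorase to resorufin (5 mM glucose, 0.4 mM ATP, 0.15 mM NADP+, pH 7.6), read kinetically over 30 minutes at Ex 525/Em 590 nm.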

T1 sequence (P35557 whole entry, looked up): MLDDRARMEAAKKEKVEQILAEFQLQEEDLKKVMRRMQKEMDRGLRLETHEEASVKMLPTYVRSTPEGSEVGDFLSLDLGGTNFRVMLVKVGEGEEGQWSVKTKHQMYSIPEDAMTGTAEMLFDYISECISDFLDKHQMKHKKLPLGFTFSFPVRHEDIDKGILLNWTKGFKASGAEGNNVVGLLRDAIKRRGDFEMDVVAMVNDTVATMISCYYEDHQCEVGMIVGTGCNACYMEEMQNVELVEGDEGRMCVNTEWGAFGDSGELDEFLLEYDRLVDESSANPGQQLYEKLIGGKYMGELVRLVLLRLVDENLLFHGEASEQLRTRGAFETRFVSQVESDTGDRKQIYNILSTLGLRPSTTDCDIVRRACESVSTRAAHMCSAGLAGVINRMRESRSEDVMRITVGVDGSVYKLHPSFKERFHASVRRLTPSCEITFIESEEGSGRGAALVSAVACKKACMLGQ
T1 sequence (Q14397 whole entry, looked up): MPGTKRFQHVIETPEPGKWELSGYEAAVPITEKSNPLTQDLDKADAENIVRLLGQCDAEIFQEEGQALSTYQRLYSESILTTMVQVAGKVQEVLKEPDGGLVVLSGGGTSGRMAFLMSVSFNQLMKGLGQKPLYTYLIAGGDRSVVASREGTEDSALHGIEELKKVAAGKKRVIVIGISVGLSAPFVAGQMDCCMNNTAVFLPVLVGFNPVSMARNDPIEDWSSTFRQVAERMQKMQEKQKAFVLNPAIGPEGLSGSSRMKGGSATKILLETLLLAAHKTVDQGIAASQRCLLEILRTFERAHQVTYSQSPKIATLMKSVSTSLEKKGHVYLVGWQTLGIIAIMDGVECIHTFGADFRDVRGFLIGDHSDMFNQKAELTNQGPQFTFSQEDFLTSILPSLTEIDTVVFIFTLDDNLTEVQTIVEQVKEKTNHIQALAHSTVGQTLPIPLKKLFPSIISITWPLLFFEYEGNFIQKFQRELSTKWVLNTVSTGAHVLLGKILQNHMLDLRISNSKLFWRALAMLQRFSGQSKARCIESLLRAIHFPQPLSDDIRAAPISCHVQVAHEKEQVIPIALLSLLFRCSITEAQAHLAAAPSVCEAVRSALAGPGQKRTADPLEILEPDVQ

Q: For `Nc1ncnc2c1ncn2[C@@H]1O[C@H](CO)[C@@H](O)[C@H]1O`, which “activity change, positive = activation” value is on record?
A: Its value is -8.86% (inactive).

Q: With `O=C1N=C(O)CN1/N=C/c1ccc(-c2ccc([N+](=O)[O-])cc2)o1` as the compound, how does the “activity change, positive = activation” value read?
A: Its value is -0.0482% (inactive).

Q: Which “activity change, positive = activation” value does the source give for `CN(C)CC[C@@H](c1ccc(Cl)cc1)c1ccccn1` here?
A: The value was 0.426% (inactive).

Q: Which “activity change, positive = activation” value does the source give for `CN(C)CCC=C1c2ccccc2CCc2ccccc21` here?
A: The value was -0.541% (inactive).

Target: T1, Hexokinase-4 (Homo sapiens) + Glucokinase regulatory protein (Homo sapiens)
Test: qHTS assay for inhibitors of recombinant human GCK-GKRP interaction: ADP-Glo assay (AID 743206);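 note: plate controls were DMSO plus enzyme for no effect and no enzyme for full effect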
Conditions: ADP-Glo luminescence, 60 min, 0% = vehicle-only wells with enzyme present; series mostly up to 76.9 µM; activity, positive = activation: at the top concentration
Method in brief: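 GST-GCK and FLAG-GKRP (15 nM each in the dispensed mix, with 2 uM S6P) react with 0.4 mM ATP and 5 mM glucose (final) in Hepes pH 7.6 for 60 min at room temperature. ADP is measured by ADP-Glo luminescence.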

Q: For `Nc1ncnc2c1ncn2[C@@H]1O[C@H](CO)[C@@H](O)[C@H]1O`, which “activity, positive = activation” value is on record?
A: The value was 3.13% (inactive).

Q: Which “activity, positive = activation” value does the source give for `OCc1cc(C(O)CNCCCCCCOCCCCc2ccccc2)ccc1O` (stereo not given) here?
A: Its value is -1.25% (inactive).

Q: For `CSc1ccc2c(c1)C(N1CCN(C)CC1)Cc1ccccc1S2` (stereo not given), which “activity, positive = activation” value is on record?
A: Its value is 5.89% (inactive).

Q: Which “activity, positive = activation” value does the source give for `O=C1N=C(O)CN1/N=C/c1ccc(-c2ccc([N+](=O)[O-])cc2)o1` here?
A: The value was 4.1% (inactive).

Q: With `CN(C)CC[C@@H](c1ccc(Cl)cc1)c1ccccn1` as the compound, how does the “activity, positive = activation” value read?
A: Its value is 4.83% (inactive).

Q: Which “activity, positive = activation” value does the source give for `CN(C)CCC=C1c2ccccc2CCc2ccccc21` here?
A: Its value is 4.13% (inactive).

Target: T1, Hexokinase-4 (Homo sapiens) + Glucokinase regulatory protein (Homo sapiens)
Test: qHTS assay for inhibitors of recombinant human GCK-GKRP interaction: HTRF assay (AID 743207);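 note: 0% = DMSO with GCK present and -100% = DMSO wells lacking GCK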
Conditions: recombinant GCK-GKRP HTRF binding, 60 min, with sorbitol-6-phosphate; series mostly up to 57.5 µM; activity change, negative = inhibition: at the top concentration
Method in brief: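 HTRF binding of 5 nM GST-GCK and 5 nM FLAG-GKRP with 2 uM S6P in pH 7.1 Hepes buffer (MgCl2, KCl, DTT, Tween 20, BSA). Anti-FLAG XL665 and anti-GST donor added, 60 min at room temperature; 665/615 nm read, normalized to with- and without-GCK controls.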

Q: For `Nc1ncnc2c1ncn2[C@@H]1O[C@H](CO)[C@@H](O)[C@H]1O`, which “activity change, negative = inhibition” value is on record?
A: Its value is 1.3% (inactive).

Q: Which “activity change, negative = inhibition” value does the source give for `OCc1cc(C(O)CNCCCCCCOCCCCc2ccccc2)ccc1O` (stereo not given) here?
A: Its value is -4.56% (inactive).

Q: With `CSc1ccc2c(c1)C(N1CCN(C)CC1)Cc1ccccc1S2` (stereo not given) as the compound, how does the “activity change, negative = inhibition” value read?
A: Its value is -26.8% (inactive).

Q: For `O=C1N=C(O)CN1/N=C/c1ccc(-c2ccc([N+](=O)[O-])cc2)o1`, which “activity change, negative = inhibition” value is on record?
A: Its value is 24.4% (inactive).

Q: For `CN(C)CC[C@@H](c1ccc(Cl)cc1)c1ccccn1`, which “activity change, negative = inhibition” value is on record?
A: The value was 2.17% (inactive).

Q: For `CN(C)CCC=C1c2ccccc2CCc2ccccc21`, which “activity change, negative = inhibition” value is on record?
A: The value was -6.29% (inactive).

System: not listed separately
Test: qHTS Assay for Identifying Gametocytocidal Compounds (AID 743244); note: potency is the fitted concentration of half-maximal effect;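 for max response: % is set by controls: 0 for no effect and ±100 for the full control effect; actives lower the fluorescent signal which means gametocytes are killed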
Conditions: P. falciparum 3D7 stage III-V gametocytes, alamarBlue, 72 h; max response: active compounds read low
Method in brief: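 Viability read-out was resazurin reduction (alamarBlue, 24 h) measured at Ex 525/Em 598 nm. Beforehand, late-stage (III-V) 3D7 P. falciparum gametocytes at 20,000 cells/well were incubated with compound 72 h at 37C under 5% CO2.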

Q: For `CN(C)CCCO[C@@H]1[C@H]2OC(C)(C)O[C@H]2O[C@@H]1C(O)CO` (stereo not given in full), which max response is on record?
A: The max response was -6.36% (inactive).

Q: For `O=C(O)c1ccccc1-c1ccc(C(F)(F)F)cc1`, which max response is on record?
A: The max response was -6.58% (inactive).

Q: Which max response does the source give for `Nc1ncnc2c1ncn2[C@@H]1O[C@H](CO)[C@@H](O)[C@H]1O` here?
A: The max response was -0.147% (inactive) and 30.2% (inactive).

Q: With `Cc1cccc(C)c1NC(=O)CN(CC(=O)O)CC(=O)O` as the compound, how does the max response read?
A: The max response was -6.34% (inactive).

Q: Which Potency does the source give for `OCc1cc(C(O)CNCCCCCCOCCCCc2ccccc2)ccc1O` (stereo not given) here?
A: The Potency was 10 µM (active).

Q: With `OCC(O)CN1CCN(c2ccccc2)CC1` (stereo not given) as the compound, how does the max response read?
A: The max response was -0.192% (inactive).

Q: With `CN(N=O)C(=O)N[C@@H]1[C@@H](O)[C@H](O)[C@@H](CO)O[C@@H]1O` as the compound, how does the max response read?
A: Its max response is 5.26% (inactive).

Q: Which max response does the source give for `O=C(Oc1ccccc1C(=O)O)c1ccccc1O` here?
A: The max response was -1.86% (inactive).

Q: With `O=C(O)c1ccccn1` as the compound, how does the max response read?
A: The max response was -0.573% (inactive).

Q: With `C[C@H]1O[C@@H](n2cc(F)c(=O)[nH]c2=O)[C@H](O)[C@@H]1O` as the compound, how does the max response read?
A: Its max response is 0.485% (inactive).

Q: For `O=C(O)Cc1sc(-c2ccccc2)nc1-c1ccc(Cl)cc1`, which max response is on record?
A: The max response was -5.46% (inactive) and 46.6% (inactive) and 14.6% (inactive).

Q: For `CCCCOc1cc(C(=O)OCCN(CC)CC)ccc1N`, which max response is on record?
A: The max response was 9.75% (inactive).

Q: With `N[C@@H](CSSC[C@H](N)C(=O)O)C(=O)O` as the compound, how does the max response read?
A: Its max response is 13.6% (inactive).

Q: Which max response does the source give for `CO/N=C(\C(=O)N[C@@H]1C(=O)N2C(C(=O)O)=C(CSc3nc(=O)c(O)nn3C)CS[C@H]12)c1csc(N)n1` here?
A: Its max response is -6.47% (inactive).

Q: Which max response does the source give for `O=C1N=C(O)CN1/N=C/c1ccc(-c2ccc([N+](=O)[O-])cc2)o1` here?
A: Its max response is 4.07% (inactive) and 20.9% (inactive).

Q: With `O=c1[nH]c(=O)c2[nH]c(=O)[nH]c2[nH]1` as the compound, how does the max response read?
A: The max response was 19.7% (inactive) and 9.73% (inactive).

Q: Which max response does the source give for `COc1ccc2cc1Oc1cc3c(cc1OC)CC[N+](C)(C)[C@H]3Cc1ccc(cc1)Oc1c(OC)c(OC)cc3c1[C@@H](C2)[N+](C)(C)CC3` here?
A: Its max response is -8.04% (inactive).

Q: What does the source list for `CN(C)CC[C@@H](c1ccc(Cl)cc1)c1ccccn1`?
A: Potency: 26.4 µM (active); max response: 25.3% (inactive)

Q: Which max response does the source give for `CCOc1ccc2ccccc2c1C(=O)N[C@@H]1C(=O)N2[C@@H]1SC(C)(C)[C@@H]2C(=O)O` here?
A: The max response was -1.05% (inactive).

Q: For `CCOc1nc2cccc(C(=O)O)c2n1Cc1ccc(-c2ccccc2-c2nn[nH]n2)cc1`, which max response is on record?
A: The max response was 5.7% (inactive).

Q: For `C[C@@H]1CCN(C(=O)[C@H](CCCN=C(N)N)NS(=O)(=O)c2cccc3c2NC[C@H](C)C3)[C@@H](C(=O)O)C1`, which max response is on record?
A: The max response was -0.0233% (inactive).

Q: Which max response does the source give for `CCCOC(=O)c1ccccc1` here?
A: The max response was -2.44% (inactive).

Q: Which max response does the source give for `O=C(O)c1ccccc1O` here?
A: The max response was 6.2% (inactive) and -5.06% (inactive).

Q: Which max response does the source give for `Cc1ccc(C(C)C)cc2c(C)ccc1-2` here?
A: The max response was 3.45% (inactive).

Q: With `Nc1nc2c(ncn2CCC(CO)CO)c(=O)[nH]1` as the compound, how does the max response read?
A: Its max response is -1.67% (inactive).

Q: With `CC(COc1ccccc1)NC(C)C(O)c1ccc(O)cc1` (stereo not given) as the compound, how does the max response read?
A: The max response was 25.2% (inactive).

Q: With `O=C1NC(=O)[C@@]2(CCOc3ccc(F)cc32)N1` as the compound, how does the max response read?
A: The max response was -2.96% (inactive).

Q: For `O=S(=O)(O)c1cc(I)c(O)c2ncccc12`, which max response is on record?
A: The max response was 5.64% (inactive).
